Results on 58 molecules are retold here after PubChem BioAssay AID938 (National Center for Advancing Translational Sciences (NCATS), 2007).

Several values for one entry are separate records, joined by “and”; a condition that tells them apart may be missing. Equal values may be shown once. Screen size: about 73,000 compounds; about 1,800 (2.5%) were called active. A call without a number means that no potency is given here. Inconclusive results (about 13%) are left out. For the sample, actives were picked, then their nearest neighbours and some compounds at random. A number with no mark means an inactive call. Calls follow the shape of the dose curve; as a rule, active = well fitted activation curve with a large enough effect; inconclusive = small, poorly fitted or top-dose-only effect; inactive = no such curve, though single readings can be large or run the other way.
Potency is read from the fitted curve at half-maximal effect.

The assay can be described thus: qHTS Assay for Agonists of the Thyroid Stimulating Hormone Receptor: Activators of Intracellular cAMP Concentrations in Parental HEK 293. Also: nearly all actives have a fitted effect of over 55% in size. The note with it: parental HEK293 CNG cAMP sensor, membrane potential fluorescence; series mostly up to 57.1 µM. The gist of the method: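 Parental HEK 293 cells stably expressing a modified CNG channel (no TSHR) report cAMP rise as membrane depolarization. Membrane potential dye with 100 uM RO 20-1724 was loaded for 60 min at room temperature, then compound added for 30 min; fluorescence read at 590 nm.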
Consider `Cc1cc(C)nc(N2CCN(c3ncnc4c3oc3ccccc34)CC2)n1`, for which the Potency entry is “inactive”.
For `Cc1cccc(CC(=O)Nc2c3c(nn2-c2cccc(Cl)c2)CS(=O)C3)c1` (stereo not drawn), the Potency is 10 µM (active).
Still for that read-out and setting: the entry for `Fc1ccc(OCc2nn3c(Cn4nnc5ccccc54)nnc3s2)cc1` is “inactive”.
With `CCOC(=O)c1cc2occc2n1CC(=O)N1CCN(C(=O)c2ccco2)CC1`, the Potency entry is “inactive”.
On the same count and under the same terms, under `COc1ccccc1-c1nc(NCCNC(C)=O)c2ccccc2n1` stands “inactive”.
With `CCOC(=O)c1cc2sccc2n1Cc1ccc(C#N)cc1`, the Potency is 15.8 µM (active).
For the molecule `C/C(=C\C(=O)c1ccccc1)Nc1cccc(O)c1`, the activation is 5.02% [at 11.4 µM].
In the case of `Cc1ccc(N(CC(O)CN2CCCC2)S(=O)(=O)c2ccccc2)cc1` (stereo not drawn), the activation is 9.44% [at 11.4 µM].
For `O=C1C[C@@H](O)[C@@H](O)[C@H]2[C@@H]3C(=O)N(Cc4ccc5c(c4)OCO5)C(=O)[C@@H]3CC[C@H]12`, the activation was 0.478% [at 11.4 µM] and -2.17% [at 11.4 µM].
As for `Nc1nonc1-c1nc2ccccc2n1Cc1ccc(F)cc1`, the Potency is 20 µM (active).
For `CCn1cc(C(=O)NCc2ccc3c(c2)OCO3)c2cc(OC)c(OC)cc2c1=O`, the Potency result was “inactive”.
On the same count and under the same terms, the figure for `CCC(C)(C)n1nnnc1C(c1cccs1)N1CCN(Cc2ccccc2)CC1` (stereo not drawn) is 12.6 µM (active); for `COc1ccc(C(C(O)C(=O)c2c[nH]c3ccccc23)N2CCN(c3ccccc3)CC2)cc1` (stereo not drawn) it is “inactive”; for `O=C(CSc1nnc(-c2ccccc2)o1)N1CCOCC1` it is “inactive”.
Regarding `Cc1ccc(S(=O)(=O)N2CC(=O)Nc3ccccc32)cc1C`, the activation is -6.15% [at 11.4 µM].
`O=C(O)CCCCC(=O)O`: the Potency result was “inactive”.
Same read-out and setting: the entry for `O=C(c1csnn1)N1CCC2(CC1)CN(c1ncccn1)C2` is “inactive”.
On to `O=P(O)(CN1CCCCC1)CN1CCCCC1`, for which the Potency result is “inactive”.
Regarding `NS(=O)(=O)c1cc(C(=O)O)c(Cl)c([N+](=O)[O-])c1Cl`, the activation was -3.67% [at 11.4 µM].
With `CCC(c1nnnn1C1CCCC1)N1CCN(C(=O)c2ccco2)CC1` (stereo not drawn), the Potency result is “inactive”.
On the same count and under the same terms, under `Cc1noc(C)c1-c1cc(NCc2cccnc2)ncn1` stands “inactive”; under `N#Cc1cc2[nH]c(=O)c(=O)[nH]c2cc1[N+](=O)[O-]`, “inactive”.
The same measure, in the same setting: under `CCCn1c(-c2ccc(F)cc2)nc2c(NCC3CCCN3CC)nc(C)nc21` (stereo not drawn) stands 15.8 µM (active); under `CSc1nnc(CNC(=O)c2ccccc2)n1-c1ccc(F)cc1`, “inactive”.
Take `COc1c(C)cccc1C(=O)Nc1cc(Cl)ccc1N1CCOCC1`: the Potency was 25.1 µM (active).
As to `CCCOc1ccccc1C1CC(=O)Nc2cc3c(cc21)OCO3` (stereo not drawn), the Potency is 7.94 µM (active).
On to `O=C(CSc1nnc(-c2ccoc2)o1)N1CCOCC1`, for which the Potency entry was “inactive”.
On the same count and under the same terms, the entry for `Cn1cccc1C(=O)N1CCC[C@@]2(CCN(Cc3nccs3)C2)C1` is “inactive”; for `CCSC(C)CC1C/C(=N/O)c2c(C)noc2C1` (stereo not drawn) it is “inactive”.
On the same count and under the same terms, the entry for `N[C@@H](C(=O)O)c1ccc(P(=O)(O)O)cc1` is “inactive”; for `O=C(Nc1ccccc1N1CCN(c2ccccc2)CC1)c1cccc(F)c1` it is 3.98 µM (active); for `COc1cc(-c2nn3c(-c4cccc(C)c4)nnc3s2)cc(OC)c1OC` it is “inactive”.
Take `CCCC(=O)C1=C(N(C)c2ccccc2)CC(C)(C)C(C(=O)OC)C1=O` (stereo not drawn): the Potency entry was “inactive”.
On the same count and under the same terms, the entry for `C=CC(=O)c1ccc2ccccc2c1` is “inactive”.
In the case of `O=C(Nc1cccc(NC(=O)N2CCN(c3ccccc3)CC2)c1)N1CCN(c2ccccc2)CC1`, the Potency entry is “inactive”.
Same read-out and setting: under `COc1ccc(NS(=O)(=O)c2ccc(NC(=O)C(C)(C(F)(F)F)C(F)(F)F)cc2)nn1` stands “inactive”; under `COC(=O)c1c(NC(=O)CSc2nc3c(c(=O)n(C)c(=O)n3C)n2C(C)C)sc(C)c1C`, “inactive”.
The same measure, in the same setting: the entry for `COCCOC(=O)C1=C(C)NC(=O)CC1c1cc2c(cc1Br)OCO2` (stereo not drawn) is “inactive”; for `CC(C)C(c1nnnn1Cc1ccccc1)N1CCC(C(N)=O)CC1` (stereo not drawn) it is “inactive”.
Same read-out and setting: the entry for `COCCCNC(=O)CCc1nc2cccnc2n1Cc1ccc(OC)cc1` is “inactive”; for `CCCOc1ccc2c3c(c(=O)oc2c1OCCC)CCC3` it is 3.16 µM (active).
As for `CCc1ccc(NC(=O)CSc2nnc(-c3cnccn3)n2Cc2ccco2)cc1`, the Potency result is “inactive”.
In the case of `CCCOc1ccc(NC(=O)C2CCCNC2=O)cc1` (stereo not drawn), the Potency entry was “inactive”.
`COc1ccccc1CNCc1cccs1`: the Potency entry was “inactive”.
Same read-out and setting: the figure for `Fc1ccc(Cn2nnnc2C(c2cccs2)N2CCCCCC2)cc1` (stereo not drawn) is 31.6 µM (active); for `COc1cc2c(cc1OC)C(c1ccc(C)o1)CC(=O)N2` (stereo not drawn) it is “inactive”.
For the molecule `COc1ccc(N2C(=O)CCC(C(=O)N(C)C3CCCCC3)C2c2ccc(OC)c(OC)c2)cc1` (stereo not drawn), the Potency result is “inactive”.
Still for that read-out and setting: the entry for `CC(C)C(NC(=O)OCc1ccccc1)C(=O)OCC(=O)N1C(C)CCCC1C` (stereo not drawn) is “inactive”; for `COc1ccccc1NC(=O)C1=C(C)Nc2nnnn2C1c1cccc(Br)c1` (stereo not drawn) it is “inactive”; for `CC1CCCN(Cc2nc3c(c(=O)n(C)c(=O)n3C)n2CC(=O)c2ccccc2)C1` (stereo not drawn) it is “inactive”.
The same measure, in the same setting: the figure for `Cc1cccc(C)c1NC(=O)CCCSc1nnc(-c2ccco2)n1-c1ccccc1` is 20 µM (active); for `CCCc1nc2ccccc2c(=O)n1NC(=O)c1c(O)c2ccccc2[nH]c1=O` it is “inactive”.
Regarding `CC(C)CNC(=O)C1CCCN(S(=O)(=O)c2ccc(-n3cnnn3)cc2)C1` (stereo not drawn), the Potency result is “inactive”.
Still for that read-out and setting: under `O=C(CNCCO)NC12CC3CC(CC(C3)C1)C2` stands “inactive”.
`COC(=O)C1C(=O)c2c([nH]c(C(=O)OCCSC)c2C)CC1C` (stereo not drawn): the Potency entry was “inactive”.
Turning to `COC(=O)C1(C)C=CCN1C(=O)c1ccccc1` (stereo not drawn), the Potency result was “inactive”.
Still for that read-out and setting: the entry for `CCOC(=O)CSc1nnc(-c2cccc(Br)c2)o1` is “inactive”.
Same read-out and setting: under `O=C(c1cc(C(F)(F)F)cc(C(F)(F)F)c1)N1CCC[C@@]2(CCN(c3ccccn3)C2)C1` stands 15.8 µM (active).
